From PubChem
KB-V1 MDR tox – KB-V1 MDR subline cytotoxicity; KB-V1 MDR cells viability, CellTiter-Glo, 72 h; Potency, µM (series often up to 46.1 µM), most hits filed as cytotoxic; 400,000 tested, 3.4% active; AID 1347076; also: nearly all actives have a fitted effect of over 60% in size
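Cytotoxicity via CellTiter-Glo luminescence after 72 h compound exposure at 37 degrees C. Cells: drug-selected KB-V1 line, DMEM phenol-red free plus 10% FBS. Compounds tested at multiple concentrations; normalized data fitted to concentration-effect curves.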
KB-3-1 cytotox – KB-3-1 parental cell cytotoxicity; KB-3-1 viability, CellTiter-Glo ATP luminescence, 72 h; Potency, µM (highest dose often 46.1 µM), actives largely listed as cytotoxic; 400,000 tested, 1.4% active; AID 1347075; also: nearly all actives have a fitted effect of over 60% in size
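Parental KB-3-1 viability, qHTS format: 72 h compound exposure, 37 °C; CellTiter-Glo; media-only wells and DMSO plates as controls; concentration-effect fits on corrected data.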
SW480 rereplic – DNA re-replication induction in SW480 cells. SW480 DNA re-replication, Hoechst DNA content imaging, 48 h. Potency, µM (doses to about 46.1 µM), hits mostly activators. 340,000 tested, 1.8% active. AID 624297; also: nearly all actives have a fitted effect of over 55% in size
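Per well, 250 cells were exposed to pinned compound for 48 hr. Nuclear DNA was visualised with Hoechst (40 min, 37 C) and total object intensity recorded by fluorescence scanning.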
VP16 counter – counter-screen for ROR gamma inhibitors: Gal4-VP16 reporter. Drosophila S2 Gal4-VP16 UAS-luciferase, luminescence, 20 h. 310,000 tested, 3.5% active. Potency, µM (doses to about 53.6 µM), usual class: inhibitors. AID 2546;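 also: Gal4-VP16 expression switched on by copper sulfate through the metallothionein promoter; nearly all actives have a fitted effect of over 50% in size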
MCF10A rereplic – inducers of DNA re-replication in MCF 10A breast cells; Potency, µM (titrated, usually from 46.1 µM), usual class: activators; 350,000 tested, 2.9% active; MCF 10A DNA re-replication, Hoechst nuclear intensity, 48 h; also: nearly all actives have a fitted effect of over 50% in size
RORg inh – ROR gamma (mouse) transcription inhibition | Potency, µM (series often up to 53.6 µM), hits mostly inhibitors | Drosophila S2 Gal4-RORgamma UAS-luciferase reporter, 20 h | AID 2551 | 310,000 tested, 5.4% active | P51450; also: nearly all actives have a fitted effect of over 60% in size
Target sequence (P51450 whole entry, looked up, the tested form may be a part): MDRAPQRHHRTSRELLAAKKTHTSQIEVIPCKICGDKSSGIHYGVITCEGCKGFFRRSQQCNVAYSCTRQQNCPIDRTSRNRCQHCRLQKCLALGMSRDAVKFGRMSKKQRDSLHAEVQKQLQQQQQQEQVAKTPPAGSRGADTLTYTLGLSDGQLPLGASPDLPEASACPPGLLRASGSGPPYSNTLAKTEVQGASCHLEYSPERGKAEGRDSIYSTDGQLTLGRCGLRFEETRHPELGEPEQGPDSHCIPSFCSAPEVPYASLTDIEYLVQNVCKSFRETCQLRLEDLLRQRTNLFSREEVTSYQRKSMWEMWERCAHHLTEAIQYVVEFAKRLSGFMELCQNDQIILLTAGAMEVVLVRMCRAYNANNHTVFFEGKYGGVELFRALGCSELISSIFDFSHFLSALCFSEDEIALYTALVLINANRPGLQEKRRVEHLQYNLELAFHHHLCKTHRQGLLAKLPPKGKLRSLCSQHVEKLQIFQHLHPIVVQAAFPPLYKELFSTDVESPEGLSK
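ROR gamma transcriptional activity was tracked as Gal4-UAS luciferase output in stably transfected Drosophila Schneider cells, with compound added 1 hr before 700 uM copper sulfate induction and a 20 hr ambient-temperature incubation.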
Of the large screens only hits and unclear results are named; the others gave an inactive call; ! = not confirmed by another sample. An excerpt weighted towards active compounds, which were near 10% of everything screened. Calls follow the shape of the dose curve; as a rule, active = well fitted curve in the direction sought with a large enough effect; inconclusive = small, poorly fitted or top-dose-only effect, or another doubt; inactive = no such curve, though single readings can be large; an effect the other way counts as inactive or inconclusive.

CN1CCN(S(=O)(=O)c2cccc(C(=O)Nc3nc(-c4ccccc4)cs3)c2)CC1	KB-V1 MDR tox 3.3µM, KB-3-1 cytotox inconclusive, MCF10A rereplic inconclusive
Cc1ccc(OCCSc2nc3ccc(NC(=O)c4ccc5c(c4)OCO5)cc3s2)cc1	none (no result: SW480 rereplic, VP16 counter, MCF10A rereplic, RORg inh)
Cc1cc(C(=O)N/N=C/c2ccc([N+](=O)[O-])cc2)c2ccccc2n1	KB-3-1 cytotox 5.8µM, SW480 rereplic 13µM, MCF10A rereplic inconclusive, RORg inh inconclusive
COCCCn1c(=N)c(C(=O)NCC2CCCO2)cc2c(=O)n3ccccc3nc21 (centres undefined)	SW480 rereplic 6.5µM, MCF10A rereplic 12µM
Cc1ccc(S(=O)(=O)C(CNC(=O)c2ccccc2F)c2cccs2)cc1 (centres undefined)	none (no result: SW480 rereplic, VP16 counter, MCF10A rereplic, RORg inh)
C=CCC1(C)C(=O)N(c2ccccc2)c2ccccc21 (centres undefined)	none
CCc1cccc(NC(=O)Cn2c(=O)c3cccn3c3ccccc32)c1	MCF10A rereplic 18µM
COc1cc(/C=C/C(=O)NC(=O)c2ccccc2O)ccc1OC(C)=O	KB-V1 MDR tox inconclusive
COc1ccc(C(=O)N2CCC[C@@]3(CCN(c4ncccn4)C3)C2)cc1	none (no result: KB-V1 MDR tox, KB-3-1 cytotox, SW480 rereplic, MCF10A rereplic)
CCOc1ccc(/C=C/C(=O)OCC(=O)NCCc2ccc(OCC)c(OCC)c2)cc1OC	none (no result: VP16 counter, RORg inh)
O=c1cc(CNc2cc(C(F)(F)F)cc(C(F)(F)F)c2)nc2sccn12	KB-V1 MDR tox 26µM, KB-3-1 cytotox 23µM, VP16 counter inconclusive, MCF10A rereplic inconclusive
CC(=O)Oc1c(-c2ccco2)oc2ccccc2c1=O	KB-V1 MDR tox inconclusive, SW480 rereplic 16µM, VP16 counter inconclusive, MCF10A rereplic inconclusive, RORg inh 13µM
COCC(C)NC(=O)c1noc2c1CCc1cc(OC)ccc1-2 (centres undefined)	KB-V1 MDR tox 16µM, MCF10A rereplic inconclusive, RORg inh inconclusive
O=C(Nc1ccc(-n2nncc2-c2ccccc2)cc1)c1cccc(F)c1	none (no result: SW480 rereplic, VP16 counter, MCF10A rereplic, RORg inh)
Cc1ccc2nc(SCc3nc4c(cnn4-c4ccccc4)c(=O)[nH]3)[nH]c2c1	KB-V1 MDR tox 2.3µM, KB-3-1 cytotox 2.6µM, VP16 counter inconclusive, MCF10A rereplic inconclusive, RORg inh inconclusive
Cc1nc(C)n(CC(O)COc2ccc3ccccc3c2)n1 (centres undefined)	KB-V1 MDR tox 20.6µM
O=C(N/N=C/C=C\c1ccccc1[N+](=O)[O-])c1cc(-c2ccccc2)nc2ccccc12	KB-3-1 cytotox inconclusive, SW480 rereplic inconclusive, VP16 counter 2.8µM, RORg inh 1.6µM
Cc1ccc2nc(-c3ccc(NC(=O)C4CCCO4)cc3)[nH]c2c1 (centres undefined)	KB-V1 MDR tox 9.2µM, VP16 counter 7.08µM, RORg inh 6.31µM
O=C(NCc1cccnc1)/C(=C/c1ccc(-c2ccc(Cl)cc2)o1)S(=O)(=O)c1ccccc1	KB-V1 MDR tox inconclusive, SW480 rereplic 9.2µM, VP16 counter 20µM, MCF10A rereplic 9.2µM, RORg inh inconclusive
CCCS(=O)(=O)NC(=O)C1(C)CCN(C(=O)c2ccc(C#N)cc2)C1 (centres undefined)	none (no result: SW480 rereplic, VP16 counter, MCF10A rereplic, RORg inh)
COc1cccc(C2CCCCN2Cc2nc(-c3ccc(C)o3)oc2C)c1 (centres undefined)	none
O=c1[nH]c(CN(CCO)CCO)nc2c1C1(CCCCC1)Cc1ccccc1-2	RORg inh inconclusive
CCOC(=O)c1cc(C)sc1NC(=O)C(c1ccccc1)c1ccccc1	MCF10A rereplic 26µM, RORg inh inconclusive
Cc1nnc(N2CCOCC2)c2nn(-c3ccccc3)c(C)c12	KB-V1 MDR tox inconclusive
Cc1ccc(/C=C/C(=O)N2CC(=O)Nc3ccccc32)o1	VP16 counter 15.8µM, RORg inh inconclusive
Cc1cccc(NC(=O)c2nc[nH]c2C(=O)Nc2ccccc2[N+](=O)[O-])c1	VP16 counter 5.62µM, RORg inh 4.47µM
COc1ccc(CCNC(=O)c2cccc(-n3cnc4cccnc43)c2C)cc1OC	none (no result: SW480 rereplic, VP16 counter, MCF10A rereplic, RORg inh)
Cn1c(=O)c2c(nc(NCCOc3ccc(C(C)(C)C)cc3)n2C)n(C)c1=O	MCF10A rereplic 16µM
COc1cccc([C@@H]2Oc3ccc(OC)cc3C(=O)[C@H]2O)c1	KB-3-1 cytotox inconclusive, SW480 rereplic inconclusive, VP16 counter inconclusive, MCF10A rereplic inconclusive, RORg inh 13µM!
N/C(=N/O)c1nc(N2CCCCC2)nc(N2CCCCC2)n1	KB-3-1 cytotox inconclusive, VP16 counter inconclusive, RORg inh 8.9µM
Cc1nc2cc(NC(=O)NCc3ccco3)ccc2n1C	none
COc1ccc(-c2n(Cc3ccccc3)c3ccccc3[n+]2Cc2ccccc2)cc1	KB-3-1 cytotox 7.3µM, SW480 rereplic inconclusive, VP16 counter 5µM, RORg inh 5.6µM
CCC(C)n1c(S(=O)(=O)O)nc2ccccc21 (centres undefined)	none
CCC1OCCC=CC1C (centres undefined)	none (no result: KB-V1 MDR tox, KB-3-1 cytotox, SW480 rereplic, MCF10A rereplic)
COc1ccc(CSCCc2n[nH]c(=S)n2-c2ccccc2)cc1	KB-V1 MDR tox inconclusive
COc1ccc(CN2CSC(=S)N(Cc3ccc(OC)cc3)C2)cc1	SW480 rereplic inconclusive, VP16 counter 18µM, MCF10A rereplic inconclusive, RORg inh 6.3µM
CCOC(=O)c1c(-c2cccc([N+](=O)[O-])c2)csc1NC(=O)C1CCCCC1	VP16 counter 10µM, MCF10A rereplic inconclusive, RORg inh inconclusive
CC1=Nc2ccccc2/C1=C/c1c(N)n2c(S(=O)(=O)C(C)C)nsc2nc1=O	none
CC1CCN(Cc2c(C(=O)N/N=C/c3cc(Br)ccc3O)nnn2-c2nonc2N)CC1	KB-V1 MDR tox inconclusive, KB-3-1 cytotox inconclusive, SW480 rereplic inconclusive, VP16 counter 7.1µM, RORg inh 3.5µM
c1ccc2sc(Sc3ncnc4sccc34)nc2c1	SW480 rereplic inconclusive, VP16 counter inconclusive, MCF10A rereplic 20.6µM, RORg inh 10µM
Cc1ccc(C)c(OCCn2cc(/C=C(\C#N)C(=O)NCc3ccco3)c3ccccc32)c1	SW480 rereplic inconclusive, MCF10A rereplic inconclusive
CC(C)(C)c1ccc(C(=O)N2CC(=O)Nc3ccc(F)cc3C2c2ccc(F)cc2)cc1 (centres undefined)	KB-V1 MDR tox inconclusive, KB-3-1 cytotox 18µM (no result: SW480 rereplic, VP16 counter, MCF10A rereplic, RORg inh)
Cc1sc2ncnc(NCC(c3ccco3)N(C)C)c2c1C (centres undefined)	KB-V1 MDR tox 18.4µM
COc1ccc(NC(=O)c2ccco2)cc1NC(=O)c1cccc(C)c1OC	KB-V1 MDR tox inconclusive (no result: SW480 rereplic, VP16 counter, MCF10A rereplic, RORg inh)
CCC(Sc1nc2ccccc2c2nc(CCn3c(C)nc4ccccc43)nn12)C(=O)Nc1ccc(F)cc1 (centres undefined)	none (no result: SW480 rereplic, VP16 counter, MCF10A rereplic, RORg inh)
Cn1c(=O)c2c(nc3n(-c4ccc(O)cc4)c(-c4ccc(Br)cc4)cn23)n(C)c1=O	none (no result: SW480 rereplic, VP16 counter, MCF10A rereplic, RORg inh)
CC(C)OC(=O)CN1C(=O)S/C(=C/c2ccc(N3CCCCC3)o2)C1=O	SW480 rereplic inconclusive, VP16 counter 12.6µM, RORg inh inconclusive
CCCc1cc(-c2nc(-c3ccc(Cl)cc3)cs2)ccn1	KB-V1 MDR tox 16µM, MCF10A rereplic inconclusive
COc1cc2c(cc1OC)CN(C(=O)/C=C/c1ccc([N+](=O)[O-])cc1)CC2	none
